PubChem BioAssay (NCATS)
Inconclusive results are not listed. Unmarked numbers belong to inactive results. Active and inactive are the calls of the source. Calls come from the whole dose curve; as a rule, active = well fitted inhibition curve with a large enough effect; inconclusive = small, poorly fitted or top-dose-only effect; inactive = no such curve, though single readings can be large or run the other way.

What follows are compounds tested on Zika virus NS2B-NS3 protease (linked construct) (assay: Primary screen NINDS Rhodamine qHTS for Zika virus inhibitors (AID 1347160; note: nearly all actives have a fitted effect of over 55% in size)). Conditions: purified NS2B-NS3 protease, Rhodamine110 substrate fluorescence; series mostly up to 57.1 µM; activity change, negative = inhibition: at the top concentration.
Summary of the method: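 Enzyme (25 nM, linked NS2B-NS3) was preincubated 15 min with compound in 10 mM Tris-HCl pH 8.0, 0.01% Tween 20. Rhodamine110 substrate (1.5 microM) was then added and fluorescence read at start and after 15 min.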
% is set by controls: 0 for no effect and ±100 for the full control effect.

Compound	activity change, negative = inhibition	outcome
Cn1c(SCC(=O)N2CCC[C@H]2C(=O)Nc2ccccc2-c2ccccc2)nc2ccccc21	2.31%	
O=C(c1ccccn1)N(Cc1cccs1)C1(C(=O)NC2CCCCC2)CCCCC1	9.89%	
C=C1C(=O)OC2C1CCC1(C)C(O)CCC(=C)C21 (stereo not drawn)	-9.6%	
CC1=CC2/C=C(\C)CCC3OC(C)(C)OC3CCC(=O)C23C(=O)NC(CC(C)C)C3C1C (stereo not drawn)	-14.5% [at 33.1 µM]	
COc1c(C(C)C)c(O)c(O)c2c1C(OC)[C@H]1OC(=O)[C@@]23CCCC(C)(C)[C@H]13 (stereo partly drawn)	-13% [at 33.1 µM]	
C=C1C(=O)O[C@@H]2/C=C(\C)CC/C=C(/C=O)[C@H](OC)[C@@H](OC(=O)C(C)C)[C@@H]12	-7.09% [at 33.1 µM]	
C/C(=C\CCC(C)C1=CCC2(C)OC3=C(CC12)C(=O)C(O)CC3)CO (stereo not drawn)		inactive [at 33.1 µM]
Cc1cc(-c2cnc(N)c3c(-c4ccc5scnc5c4)csc23)n(C)n1	-0.913%	
C/C=C(/C)C(=O)OC1CC(C)(C)CC2C3=CCC4C5(C)CCC(O[C@@H]6O[C@H](C(=O)O)[C@@H](O)[C@H](O)[C@H]6O[C@@H]6O[C@H](CO)[C@H](O)[C@H](O[C@@H]7OC[C@H](O)[C@H](O)[C@H]7O[C@@H]7O[C@H](CO)[C@@H](O)[C@H](O)[C@H]7O)[C@H]6O)C(C)(C)C5CCC4(C)C3(C)C(O)C(O)C12CO (stereo partly drawn)		inactive [at 10.7 µM]
COc1ccc(-c2cc3onc(-c4ccncc4)c3c(=O)n2C)cc1		inactive
COc1c(CCC(=O)O)cccc1O[C@@H]1O[C@H](CO)[C@@H](O)[C@H](O)[C@H]1O	-26.6% [at 33.1 µM]	
CN(C)c1cccc(Oc2cnc(Nc3cccc(O)c3)nc2)c1	8.97%	
CC(NC(=O)Cc1cc(F)cc(F)c1)C(=O)NC1C(=O)N(C)c2ccccc2-c2ccccc21 (stereo not drawn)	109%	
CCC(CC)C(c1ccc(Nc2nc3ccccc3s2)cc1)n1cncn1 (stereo not drawn)		inactive
CO[C@H]1O[C@@H]2O[C@@]3(C)CCC4[C@H](C)CCC([C@H]1C)[C@]42OO3 (stereo partly drawn)	13.3%	
C/C=C(/C)C(=O)O[C@H]1C=C(CO)C(=O)[C@H](OC(=O)/C(C)=C/CO)[C@H]1C(C)C		inactive [at 33.1 µM]
C/C=C(\C)[C@@H]1C(C)=C[C@@H]2[C@H]([C@@H]1/C=C/C=C/C(=O)O)[C@@H](C)CC[C@@H]2O	-25.7% [at 33.1 µM]	
CCC(C(C)O)n1ncn(-c2ccc(N3CCN(c4ccc(OCC5COC(Cn6cncn6)(c6ccc(F)cc6F)C5)cc4)CC3)cc2)c1=O (stereo not drawn)		inactive
NC(N)=N/N=C/c1ccccc1Cl	90%	
C[C@H]1CC[C@@]2(OC1)O[C@H]1CC3[C@@H]4CC[C@@H]5C[C@@H](O[C@@H]6O[C@H](CO)[C@@H](O[C@@H]7O[C@H](CO[C@@H]8OC[C@@H](O)[C@H](O)[C@H]8O)[C@@H](O[C@@H]8O[C@H](CO)[C@H](O)[C@H](O)[C@H]8O)[C@H](O)[C@H]7O)[C@H](O)[C@H]6O)CC[C@]5(C)C4CC[C@]3(C)[C@H]1[C@@H]2C (stereo partly drawn)	-15.8% [at 15.1 µM]	
COc1ccc(CCO[C@@H]2O[C@H](CO[C@H]3OC[C@](O)(CO)[C@H]3O)[C@@H](OC(=O)/C=C/c3ccc(O)c(O)c3)[C@H](O[C@@H]3O[C@@H](C)[C@H](O)[C@@H](O)[C@H]3O)[C@H]2O)cc1OC	-4.09% [at 15.1 µM]	
CC(C)(CNC(=O)c1cccc(-c2noc(C(F)(F)F)n2)c1)c1coc(-c2ccccc2)n1	-11.4%	
CC(=O)O[C@@H]1CC2C(C)(C)C(=O)C=C[C@]2(C)C2CC[C@@]3(C)[C@H](c4ccoc4)OC(=O)[C@H]4O[C@]43[C@@]21C (stereo partly drawn)	-6.13% [at 33.1 µM]	
Cc1cc(C(C)Nc2ccccc2C(=O)O)c2nc(N3CCOCC3)cc(=O)n2c1 (stereo not drawn)		inactive
CCn1c2ccccc2c2cc(Nc3ccnc(NCCCN4CCOCC4)n3)ccc21	293%	
C=C1CO[C@@]2(O[C@H]3CC4C5CC=C6C[C@@H](O)C[C@@H](O[C@@H]7OC[C@H](O)[C@H](O[C@@H]8OC[C@@H](O)[C@H](O)[C@H]8O)[C@H]7O[C@@H]7O[C@@H](C)[C@H](OC(C)=O)[C@@H](OC(C)=O)[C@H]7OC(C)=O)[C@]6(C)C5CC[C@]4(C)[C@@H]3[C@@H]2C)[C@@H](O)[C@H]1OC1OC(C)C(O)C(O)C1O (stereo partly drawn)	5.43% [at 10.7 µM]	
CCCc1cc(C)n(C)c(=O)c1CN(C)C(=O)c1cc(-c2ccc(N3CCN(C(C)C)CC3)nc2)cc2c1cnn2C(C)C	-1.49%	
Cn1ccc(NC(=O)c2cc(Oc3ccc(C(=O)N4CCC4)c(F)c3)c3c(c2)OC(C)(C)C3)n1		inactive
